# A selection: hits, their analogues and other compounds. The true share with any hit is near 8.2%.
# MCF10A rereplic = inducers of DNA re-replication in MCF 10A breast cells; MCF 10A DNA re-replication, Hoechst nuclear intensity, 48 h; Potency, µM (titrated, usually from 46.1 µM), most hits filed as activators; actives 2.9% (n = 350,000); AID 624296; further: nearly all actives have a fitted effect of over 50% in size
# KB-V1 MDR tox = KB-V1 MDR subline cytotoxicity. KB-V1 MDR cells viability, CellTiter-Glo, 72 h. Potency, µM (top dose mostly 46.1 µM), actives largely listed as cytotoxic. actives 3.4% (n = 400,000); further: nearly all actives have a fitted effect of over 60% in size
#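 Following 72 h at 37 degrees C with compound, KB-V1 cell viability was read by CellTiter-Glo luminescence, medium being phenol-red-free DMEM plus 10% FBS; concentration-response parameters came from normalized, curve-fitted qHTS data.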
# SW480 rerep = induces DNA re-replication in SW480 colon adenocarcinoma cells | SW480 DNA re-replication, Hoechst DNA content imaging, 48 h | Potency, µM (doses to about 46.1 µM), hits mostly activators | actives 1.8% (n = 340,000) | AID 624297; further: nearly all actives have a fitted effect of over 55% in size
#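 SW480 cells exposed to compounds for 48 hr at 37 C, 5% CO2, then Hoechst-stained 40 min. Nuclear DNA content imaged by fluorescence scanning (405 nm excitation, 500-530 nm emission); re-replication scored as increased high-intensity nuclei.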
# KB-3-1 cytotox = kills parental KB-3-1 adenocarcinoma cells; KB-3-1 viability, CellTiter-Glo ATP luminescence, 72 h; actives 1.4% (n = 400,000); Potency, µM (series often up to 46.1 µM), actives largely listed as cytotoxic; further: nearly all actives have a fitted effect of over 60% in size
#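 72 h, 37 °C compound treatment of KB-3-1 parental cells; CellTiter-Glo added, 10 min, luminescence read. Data corrected against DMSO-only plates and normalized before curve fitting.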
# ELG1 repair inh = inhibitors of ELG1-dependent DNA repair in HEK293T cells. HEK293T ELG1-luciferase reporter, luminescence, 16 h; DNA damage induced by 5-fluorouridine. Potency, µM (series often up to 46.1 µM), hits mostly inhibitors. actives 2.3% (n = 330,000). AID 504467; further: nearly all actives have a fitted effect of over 55% in size
#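 Quantitative HTS, concentration-response format. 2,000 cells/well co-treated with 5-fluorouridine and compound, 16 hr in 5% CO2 at 37 °C; ONE-Glo luminescence read after 30 min.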
# A number is an active result; - = inactive; ? = inconclusive; . = no result given; ! = not confirmed by another sample. The call rests on the fitted dose curve; in most records, active means well fitted curve in the direction sought with a large enough effect; inconclusive means small, poorly fitted or top-dose-only effect, or another doubt; inactive means no such curve, though single readings can be large; an effect the other way counts as inactive or inconclusive.
SMILES,MCF10A rereplic,KB-V1 MDR tox,SW480 rerep,KB-3-1 cytotox,ELG1 repair inh
COc1ccc(-c2c(C#N)c(SCC(=O)Nc3ccc(Br)cc3)nc(C)c2C(=O)Nc2ccccc2)cc1,.,-,.,-,.
Cc1ccc(S(=O)(=O)N(C)c2ccc3c(ncn3C)c2[N+](=O)[O-])cc1,-,-,-,-,-
CC1CCCC(NC(=O)COC(=O)c2n[nH]c3ccccc23)C1C (centres undefined),?,-,-,-,?
O=C(Nc1ccccc1)c1snc2c(=O)[nH]cnc12,-,4.11µM,-,?,-
O=C(c1ccccc1)N1CCCc2ccccc21,-,-,-,-,-
O=C(c1ccc(Cl)cc1)N1CCC(O)(CSc2ccc(Cl)cc2)CC1,-,-,-,0.0007µM,-
N#Cc1c(SCC(=O)Nc2ccccc2)nsc1SCC(=O)Nc1ccccc1,-,-,-,-,-
CCc1c(C)sc(NC(=O)OC)c1C(N)=O,-,-,-,-,-
Cc1c(C(=O)Nc2cc(S(=O)(=O)N3CCOCC3)ccc2N2CCN(C)CC2)oc2ccccc12,-,?,-,-,16µM
O=C(O)/C=C/c1cccc(NS(=O)(=O)c2ccccc2)c1,-,-,-,-,-
CCOc1cc(N2CCOCC2)c(OCC)cc1NC(=O)CN1C(=O)N(C)C2(CCCCC2)C1=O,-,-,-,-,-
CCN(CCn1cccn1)Cc1nc(-c2ccc(OC)cc2)no1,-,?,-,-,-
Nc1[nH]nc2nc3ccccc3cc12,-,?,-,?,-
COc1ccc(-c2noc(CC(=O)N(C)c3cccc(C)c3)n2)cc1,.,-,.,-,.
O=C(Nc1ccc2c(c1)OCO2)Nc1ccc2c(c1)OCO2,-,-,-,-,?
CCOC(=O)[C@]12CCCC=C1N(CCC1=CCCCC1)C(=O)[C@H](CC(=O)NCC13CC4CC(CC(C4)C1)C3)C2,.,18.4µM,.,?,.
C/C=C/c1cccc(-c2nc(C(=O)N3CCOCC3)cc3c2[C@H](CCO)N(C(=O)NC(C)C)C3)c1,.,-,.,-,.
COc1ccc(C2c3cc(OC)c(OC)cc3CCN2C(=O)c2ccccc2)cc1OC (centres undefined),-,-,-,-,6.5µM
Cc1c(C(=O)NC(Cc2ccccc2)c2nc3ccccc3[nH]2)cccc1[N+](=O)[O-] (centres undefined),-,?,?,-,-
COC(=O)c1sccc1NC(=O)c1c(C)c(-c2cccc(Cl)c2)nc2ccccc12,-,10µM,-,-,?
O=C1CSC(=S)N1Nc1ccccc1,?,-,-,-,.
O=C(CSc1ncc(-c2ccccc2)[nH]1)Nc1cccc(O)c1,-,-,-,-,16µM
O=C(COc1ccccc1)N(Cc1nnc(-c2ccccc2Cl)o1)C1CC1,-,-,-,-,-
C=CCn1c(-c2cccn(Cc3ccc(Cl)cc3)c2=O)n[nH]c1=S,-,?,-,-,-
CCCCC(=O)Nc1cccc(-c2csc(-c3ccccc3)n2)c1,26µM,-,?,-,-
SMILES,MCF10A rereplic,KB-V1 MDR tox,SW480 rerep,KB-3-1 cytotox,ELG1 repair inh
CCOC(=O)C(Cc1nc(OCc2ccccc2)cc(OCc2ccccc2)n1)=NO,21µM,13µM,-,21µM,.
Cc1cc(C)c(C#N)c(SCc2nnc(-c3ccccc3)o2)n1,2.6µM,3.7µM,8.2µM,-,?
COCc1nc2ccccc2n1Cc1cccc(C)c1,-,16µM!,-,-,-
CN(C)c1ccc(CNS(=O)(=O)c2ccc3[nH]c4c(c3c2)CCCCC4)cc1,.,16µM,.,?,.
COc1cc(-c2noc(C)c2C#CCCN2C(=O)c3ccccc3C2=O)cc(OC)c1OC,.,-,.,-,.
CCN(CC)C(=O)c1cccc(-c2csc(C(C)(O)c3ccc(OC)cc3)n2)c1 (centres undefined),.,?,.,12µM,.
COc1cc(-c2nc3ccc(C)cn3c2NCc2ccccc2)ccc1SC1CCCCC1,18.4µM,?,?,-,?
Cc1ccc(CSc2nnc(SCC(=O)N/N=C/c3c[nH]c4ccccc34)s2)cc1,13µM,-,?,?,?
COc1ccc(N2CCN(CC(=O)Nc3cccc(S(=O)(=O)N4CCOCC4)c3)CC2)cc1,-,10µM,-,?,-
CC(C)NC(=O)c1cc(C2CCCCN2S(=O)(=O)c2cccc3cccnc23)on1 (centres undefined),.,-,.,-,.
CCOC(=O)N1CCN(Cc2cc(Cl)c3cccnc3c2O)CC1,?,-,4.6µM,?,3.7µM
CCN(c1ccccc1)c1ncnc2c1cnn2-c1ccc(C)cc1C,.,-,.,-,.
O=C(c1cc(-c2cccc(O)c2)on1)N1CCN(C(c2ccccc2)c2ccccc2)CC1,6.5µM,?,-,18µM,-
COc1ccc2nc(Cl)cc(Cl)c2c1,-,-,-,-,-
CCOC(=O)c1ccc(NC(=O)CN(c2ccc(C)cc2)S(=O)(=O)c2ccc(OC)cc2)cc1,.,-,.,-,.
CCOC(=O)c1c(C)[nH]c(C(=O)N/N=C\c2ccccc2O)c1C,?,2.1µM,5.2µM,?,?
CCNC(=O)C1CCCN(C(=O)c2cc(F)cc(F)c2)CC1 (centres undefined),.,-,.,-,.
CCCn1c(C)cc(C(=O)COc2ccc(S(=O)(=O)N(CC)CC)cc2[N+](=O)[O-])c1C,-,-,-,-,16µM
O=C(COC(=O)c1c2c(nc3ccccc13)/C(=C\c1ccco1)CC2)NC1CCCC1,?,.,6.5µM,.,.
CC(C(=O)NCC(=O)Nc1ccc(F)c(F)c1F)N1CCN(c2ccc(O)cc2)CC1 (centres undefined),-,-,-,?,?
COc1cccc(NC(=O)CN(C)C(=O)c2cccnc2Nc2cccc(C(F)(F)F)c2)c1,21µM,?,?,?,?
O=C(c1cc(COc2ccc3ncccc3c2)on1)N1CCC(O)CC1,-,-,-,?,?
COC(=O)c1c(NC(=O)C2c3ccccc3Oc3ccccc32)sc2c1CCC(C(C)(C)C)C2 (centres undefined),.,-,.,-,.
N#Cc1c(C(F)(F)F)cc(-c2ccc(Cl)c(Cl)c2)nc1SCCN1CCOCC1,4.1µM,?,-,-,-
COc1ccc(C(=O)N2CCCC(CCC(=O)N3CCN(c4ccccn4)CC3)C2)cc1 (centres undefined),-,13µM,-,-,-
COc1ccc(-c2cn3cc(C)ccc3n2)cc1Br,-,-,-,-,?
COc1cc(SC)ccc1C(=O)N1CCN(c2ccc(O)cc2)CC1,-,-,?,?,21µM
COc1ccc(N/C=C/C(=O)c2cc(OC)c(OC)c(OC)c2)cc1,5.2µM,?,5.8µM,3.7µM,?

# From PubChem BioAssay
